From PubChem BioAssay (Tox21)
Values joined by “and” are separate entries in the source; they are usually repeats but may differ in a detail not shown here. Equal values may be shown once. Inconclusive results are not listed. Where a call stands in place of a potency, no number is given. A number with no mark means an inactive call. Active and inactive are the calls of the source. Calls come from the whole dose curve; as a rule, active = well fitted inhibition curve with a large enough effect in the repeat runs; inconclusive = weak or mixed curves; inactive = no such curve, though single readings can be large or run the other way.

Assay: qHTS assay to identify small molecule antagonists of the thyroid receptor (TR) signaling pathway (AID 743065); note: nearly all actives have a fitted effect of over 55% in size
Conditions: GH3.TRE-Luc, T3-stimulated luciferase inhibition, 23.5 h; series mostly up to 70.3 µM
Description: U.S. Tox21 Program National Center for Advancing Translational Sciences [NCATS] NIH Chemical Genomics Center [NCGC] U.S. Environmental Protection Agency [EPA] National Institutes of Environmental Health Sciences [NIEHS] National Toxicology Program [NTP] U.S. Food and Drug Administration [FDA] Tox21 Assay Overview: Thyroid receptor (TR), a nuclear hormone receptor, plays an important role in development, proliferation, differentiation, metabolism, brain function, and cardiovascular system. […] To profile the Tox21 10K compound library in TR signaling, a cell-based GH3-TRE-Luc assay (GH3.TRE-Luc cell line, developed by the laboratory of Dr. Albertinka J. Murk, Wageningen University) was used to measure the inhibition of TR. GH3 (rat pituitary tumor) cells stably expressing a TR activity sensor consisting of two TR response elements and a luciferase reporter gene.
Tox21 Assay Protocol Summary: GH3.TRE-Luc cells were dispensed at 1500 cells/4 uL/well into 1536-well white solid bottom plates using a Multidrop Combi dispenser (Thermo Fisher Scientific Inc., Waltham, MA). After the assay plates were incubated at 37 C for 4 hours, 23 nL of library compound or DMSO controls was transferred to the assay plates by a pintool station (Kalypsys, San Diego, CA), followed by addition of 1 ul of T3 (1 nM, final concentration in the wells) to stimulate TR transactivation. The assay plates were incubated at 37 C for 23.5 h, and then 1 uL of CellTiter-Fluor reagent (Promega, Madision, WI) of measuring cytotoxicity was added to each well using a Bioraptr Flying Reagent Dispenser (FRD) workstation (Beckman Coulter, Indianapolis, IN, USA). The plates were incubated at 37 C and 5% CO2 for additional 30 min, and fluorescence intensity was measured by a ViewLux plate reader (PerkinElmer, Shelton, CT). For measuring luciferase reporter gene activity, 4 uL of ONE-Glo Luciferase Assay reagent (Promega) was added to each well using a Bioraptr FRD (Beckman Coulter), followed by 30 min incubation at room temperature. The luminescence intensity of plates was recorded by a ViewLux plate reader (PerkinElmer, Shelton, CT).
Potency is the fitted concentration of half-maximal effect.

**Q.** Which Potency does the source give for `Oc1ccc2c3c1O[C@H]1[C@@H](O)C=C[C@H]4[C@@H](C2)NCC[C@@]341` here?
**A.** inactive

**Q.** For `CCSC(=O)Cl`, which Potency is on record?
**A.** inactive

**Q.** For `CCOC(=O)C(SP(=S)(OC)OC)c1ccccc1` (stereo not given), which Potency is on record?
**A.** inactive

**Q.** Which Potency does the source give for `COc1ccc(CN2CCNCC2)c(OC)c1OC` here?
**A.** inactive

**Q.** With `Clc1cc2c(cc1Cl)Oc1cc(Cl)c(Cl)cc1O2` as the compound, how does the activity, negative = inhibition read?
**A.** 0.19% [at 0.341 µM]

**Q.** With `CCC(C)(C#N)N=NC(C)(C#N)CC` (stereo not given) as the compound, how does the Potency read?
**A.** inactive

**Q.** Which Potency does the source give for `C#CC(C)(C)O` here?
**A.** inactive

**Q.** Which Potency does the source give for `CC1N=C(N)OC1c1ccccc1` (stereo not given) here?
**A.** inactive

**Q.** With `O=C1C2CC=CCC2C(=O)N1SC(Cl)(Cl)Cl` (stereo not given) as the compound, how does the Potency read?
**A.** 2.98 µM (active) and 68.3 µM (active) and 1.69 µM (active)

**Q.** For `CCOC(=O)N(C)N=O`, which Potency is on record?
**A.** inactive

**Q.** For `CCOC(=O)C(Cl)Cc1cc(-n2nc(C)n(C(F)F)c2=O)c(F)cc1Cl` (stereo not given), which Potency is on record?
**A.** inactive

**Q.** With `O=S1(=O)OCCO1` as the compound, how does the Potency read?
**A.** inactive

**Q.** For `CCNc1nc(Cl)nc(NC(C)(C)C)n1`, which Potency is on record?
**A.** inactive

**Q.** Which Potency does the source give for `CC(C)N(Cc1ccccc1)C(=O)C(C)(C)C` here?
**A.** inactive

**Q.** Which Potency does the source give for `CCOP(=O)(CN(CCO)CCO)OCC` here?
**A.** inactive

**Q.** For `ClCCCCCCCl`, which Potency is on record?
**A.** inactive

**Q.** Which Potency does the source give for `CCC(=O)OC1(c2ccccc2)CCN(C)CC1` here?
**A.** inactive

**Q.** For `CC(C)c1ccc(O)cc1`, which Potency is on record?
**A.** inactive

**Q.** For `CN(CCO)CCO`, which Potency is on record?
**A.** inactive

**Q.** Which Potency does the source give for `Nc1c(Cl)c(F)nc(OCC(=O)O)c1Cl` here?
**A.** inactive

**Q.** With `COc1ccc2c(C(=O)c3ccc(Cl)cc3)c(C)n(CC(=O)O)c2c1` as the compound, how does the Potency read?
**A.** inactive

**Q.** With `CC(C)(C)NC[C@H](O)c1ccc(O)cc1Cl` as the compound, how does the Potency read?
**A.** inactive

**Q.** With `COP(=O)(O)OC` as the compound, how does the Potency read?
**A.** inactive

**Q.** Which Potency does the source give for `N=C(N)[Se]` here?
**A.** inactive

**Q.** For `OCC(Cl)CCl` (stereo not given), which Potency is on record?
**A.** inactive

**Q.** For `CS(=O)(=O)c1ccc(C(=O)C2C(=O)CCCC2=O)c(Cl)c1COCC(F)(F)F`, which Potency is on record?
**A.** inactive

**Q.** For `CN(C)C(=O)Oc1cc(OC(=O)N(C)C)cc(C(O)CNC(C)(C)C)c1` (stereo not given), which Potency is on record?
**A.** inactive

**Q.** For `ClCC1CO1` (stereo not given), which Potency is on record?
**A.** inactive

**Q.** For `CCC1(CC)C(=O)C=CNC1=O`, which Potency is on record?
**A.** inactive

**Q.** For `O=C(O)C(Br)(Br)Br`, which Potency is on record?
**A.** inactive

**Q.** Which Potency does the source give for `CC(C)[C@]12CC(=O)[C@H](C)[C@H]1C2` here?
**A.** inactive

**Q.** Which Potency does the source give for `CN(C)CCc1c[nH]c2cccc(OP(=O)(O)O)c12` here?
**A.** inactive

**Q.** For `Cn1c(N)nc2c3cccnc3ccc21`, which Potency is on record?
**A.** inactive

**Q.** For `COC(=O)c1ccc(CBr)cc1`, which Potency is on record?
**A.** inactive

**Q.** With `CCc1cc(OC)c(C[C@H](C)N)cc1OC` as the compound, how does the Potency read?
**A.** 31.9 µM (active)

**Q.** For `O=C(Cl)C(Cl)Cl`, which Potency is on record?
**A.** inactive

**Q.** Which Potency does the source give for `COP(=O)(OC)O/C(C)=C/C(=O)N(C)C` here?
**A.** inactive

**Q.** For `Cc1ccc2cc(C)ccc2c1`, which Potency is on record?
**A.** inactive

**Q.** Which Potency does the source give for `N[C@@H]1C[C@H]1c1ccccc1` here?
**A.** inactive

**Q.** With `O=CCCl` as the compound, how does the Potency read?
**A.** inactive
